Shown is part of a subset that was picked to be rich in hits.
Sa helicase inh: blocks Staphylococcus aureus DNA helicase. purified S. aureus helicase, fluorescence unwinding assay. inhibition, % (no concentration beside the values). 120,000 tested, 0.05% active. AID 485395; in the data active = inhibition above about 25%, passing the limit was not always enough;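 also: 0% = mean of negative control wells and 100% = mean of positive control wells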
Sa growth 42C: inhibitors of Staphylococcus aureus growth at 42 °C; S. aureus RN4220 growth, OD600, 20 h; stronger effect = lower value; relative growth, % (test concentration not listed); 170,000 tested, 0.53% active;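 active = relative growth at most 50% at the other temperature and 20+ points below 30 °C, or under 10% at both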
Starred values were filed as active, the others as inactive; . = no result given.

SMILES	Sa helicase inh	Sa growth 42C
CC(O)CNc1ncnc2c1c(-c1ccccc1)cn2-c1ccccc1 (centres undefined)	-11	.
COc1ccc(-c2nn(C)c3sc(C(=O)NCCCN4CCOCC4)cc23)cc1OC	32	134
Cc1ccc(CC(C#N)Sc2nnc(-c3cccs3)n2C2CC2)cc1 (centres undefined)	16	73
CS/C(=N\S(=O)(=O)c1cccs1)NC(=O)c1ccccc1	13	98
O=S(=O)(c1ccc(-c2cc(C(F)(F)F)no2)s1)N1CCCCC1	0	105
COc1cccc(C(CC(=O)c2ccc(Cl)cc2)C(C#N)C#N)c1 (centres undefined)	2	51
O=C(Nc1ccc(Cl)c(Cl)c1)OCc1ccco1	6	44
O=C(Nc1ccc(F)cc1)Oc1ccccc1N1CCOCC1	-6	95
CC(C)c1ccc(/C=C2\Sc3ccccc3NC2=O)cc1	.	97
C[n+]1ccc(/C=C/c2ccc(N3CCCC3)o2)cc1	57*	98
Cc1nc(C)c(S(=O)(=O)NCc2csc(-c3cccs3)n2)s1	.	129
Cc1nc2ccccn2c1-c1ccnc(SCC(=O)Nc2ccccc2)n1	.	80
CCOC(=O)C(C#N)c1c(F)c(F)c(Br)c(F)c1F (centres undefined)	-4	-1.0*
Cc1no[n+]([O-])c1COc1cccc(/C=C2\SC(=S)NC2=O)c1	14	-0.8*
O=C1NC(=O)/C(=C\c2cccc(C(F)(F)F)c2)S1	-31	7.3*
Clc1ccc2[nH]c3c(c2c1)CN(Cc1ccccc1)CC3	6	62
O=C1OC2(O)c3ccccc3C(=O)N2c2ccccc21 (centres undefined)	-21	87
CCOC(=O)c1cnn(C(=O)c2ccccc2Cl)c1N	-10	95
O=C(Cn1ncn2nc(-c3cccs3)cc2c1=O)NCCCN1CCCCCC1	17	89
CCCn1cnc2cc(NCc3ccccc3O)ccc21	0	98
Cc1c(C)[n+]([O-])c2ccc3c(non3O)c12	9	1.9*
C=CCn1c(=N)n(CC(=O)c2ccc(-c3ccccc3)cc2)c2ccccc21	13	5.3*
O=C(Cc1ccc(F)cc1)N1CCC(c2nc3c(nnn3Cc3ccc(F)cc3)c(=O)[nH]2)CC1	.	57
FC(F)(F)c1c[nH]c(=S)c(C(F)(F)F)c1	.	7.9*
COC(=O)c1sccc1NC(=O)c1csc2ccccc12	19	106
SMILES	Sa helicase inh	Sa growth 42C
O=C(Cn1nnc2ccccc21)Nc1ccccc1Cl	-1	113
CCCCn1cnc2cc(NCc3ccccc3Cl)ccc21	.	1.0*
CCCNc1ccccc1N	3	6.7*
CC(C)S(=O)(=O)c1csc(C(=O)N/N=C/C(C)(C)C)c1-n1cccc1	-1	93
N#CCn1c(CSc2nncn2-c2ccccc2)nc2ccccc2c1=O	-8	77
C[n+]1ccc(/C=C/c2ccccc2O)c2ccccc21	50*	43
CC(C)(C)c1cc(C(c2ccccn2)N2CCCC2)cc(C(C)(C)C)c1O (centres undefined)	13	104
CCc1ccc(NC(=O)CC2C(=O)OCCN2CC)cc1 (centres undefined)	.	47
CCc1nn(C(C)C(=O)N2CCN(c3cccc(OC)c3)CC2)c(=O)c2cc3occc3n12 (centres undefined)	-10	99
c1ccc(-c2nc3ccccn3c2NC2CCCC2)nc1	5	-0.1*
CN1C(=O)CC(=O)N(C)c2cc(S(=O)(=O)N(C)Cc3ccccc3)ccc21	.	-1.7*
O=c1c2c(nc3cc(-c4ccccc4)[nH]n13)CCC2	-3	100
O=C(O)[C@H]1/C(=C/CO)O[C@@H]2CC(=O)N21	.	15*
N#C/C(=N\Nc1cc(C(=O)O)cc(C(=O)O)c1)C(=O)c1ccccc1	-3	94
Cc1ccc(-c2c(CN3CCN(c4cccc(C)c4C)CC3)csc2C)cc1	.	105
CSc1ccc(/C=C2\SC(N)=NC2=O)cc1	2	81
C[C@@H](O)[C@H]1C(=O)N2C(C(=O)O)=C(S[C@@H]3CN[C@H](C(=O)N(C)C)C3)[C@H](C)[C@H]12	.	-0.5*
c1ccc2sc(CSc3nc4ccccc4s3)nc2c1	4	107
O=C1C(Sc2ccccc2)=C/C(=N/S(=O)(=O)c2cccs2)c2ccccc21	16	0.0*
CC(C)C(=O)/C(C#N)=N/Nc1ccc(F)cc1	-13	8.0*
COc1ccc(Cn2nnc3c(=O)[nH]c(C4CCN(C(=O)c5ccc(C)cc5)CC4)nc32)cc1OC	.	10
COC(=O)c1ccc(C(c2cc3c(cc2O)OCO3)N2CCN(c3ccccc3)CC2)cc1 (centres undefined)	9	-0.2*
CC(=O)Nc1ccc(S(=O)(=O)NNc2ncnc3sccc23)cc1	22	99
COc1cccc(-n2nnnc2S(=O)(=O)Cc2ccccc2)c1	2	-1.1*
Cc1ccc(-n2c(=O)oc3ccc(Cl)cc3c2=O)cc1	18	68
SMILES	Sa helicase inh	Sa growth 42C
O=C(NC1CCCc2ccccc21)C1COc2ccccc2O1 (centres undefined)	13	111
CC1(C)CC(n2[nH]c(=O)cc2N)CCO1 (centres undefined)	-11	115
NC1CCN(c2c(F)cc3c(=O)c(C(=O)O)cn(C4CC4)c3c2Cl)C1 (centres undefined)	.	-0.9*
CO/N=C(/C(=O)NC1C(=O)N2C(C(=O)OC(C)OC(C)=O)=C(COC(N)=O)CSC12)c1ccco1 (centres undefined)	.	26
COc1ccc(OC(=O)c2cc(-c3ccc4c(c3)OCCO4)on2)cc1	.	97
CC(C)CCN(Cc1ccco1)S(=O)(=O)c1ccc(-c2cc(C(F)(F)F)no2)s1	-11	86
C=CC1=C(C(=O)O)N2C(=O)[C@@H](NC(=O)C(=NO)c3csc(N)n3)[C@H]2SC1	.	-0.1*
CC(C)n1c(=S)[nH]c2scc(-c3cccs3)c2c1=O	9	3.9*
O=C(NCCC(=O)N1CCCc2ccccc21)c1ccco1	2	113
CC(C)(C)OC(=O)N1CCC(c2nc3c(nnn3Cc3ccccc3Cl)c(=O)[nH]2)CC1	0	0.3*
O=C(Nc1cccnc1)c1ccc(Oc2cc(Cl)cc(Cl)c2)o1	.	106
COC(=O)c1cnc(NC(=O)c2ccc3c(c2)S(=O)(=O)N=C2CCCCCN23)s1	-8	107
O=C(NCSCc1cccc(C(F)(F)F)c1)Nc1ccc(F)c(Cl)c1	.	9.0*
N#Cc1nccnc1S(=O)(=O)c1cccs1	.	-0.7*
S=C(Nc1ccc(Cl)cc1Cl)NC(Cn1ccnc1)c1ccccc1 (centres undefined)	.	73
C=CCN1C(=O)S/C(=C/c2ccc(OC)c(OCC)c2)C1=O	3	108
Cc1ccc(-c2nnc(SCC#N)nc2-c2ccc(C)cc2)cc1	-12	92
NC1(CC(=O)O)CCCCC1	9	120
Cc1c(C(=O)CSc2ncccc2C(=O)O)sc2ccccc12	.	122
O=C(O)c1[nH]c2ccccc2c1CC(=O)N1CCN(c2ccccc2F)CC1	6	108
CCOC(=O)c1c(N)sc(SC#N)c1-c1ccccc1	21	4.9*
CC1(C)C(C(=O)O)N2C(=O)CC2S1(=O)=O (centres undefined)	-35	27*
O=C(C=C1SCCS1)c1cccs1	.	99
CN1C(=O)S/C(=C\C(=O)O)C1=O	5	89
O=C(CCn1ccnc1)OCc1ccccc1	17	106
C[C@H]1c2cccc(O)c2C(O)=C2C(=O)[C@]3(O)C(O)=C(C(N)=O)C(=O)[C@@H](N(C)C)[C@@H]3[C@@H](O)[C@@H]21	.	-0.6*

Screening results: PubChem BioAssay, ICCB-Longwood Screening Facility, Harvard Medical School
